According to PubChem BioAssay (NCATS):
Records with an inconclusive call do not appear. A call without a number means that no potency is given here. Active and inactive are the calls of the source. The call rests on the fitted dose curve; in most records, active means well fitted inhibition curve with a large enough effect; inconclusive means small, poorly fitted or top-dose-only effect; inactive means no such curve, though single readings can be large or run the other way.

Tested on: Zika virus NS2B-NS3 protease (unlinked)
Test: Optimization of GU AMC qHTS for Zika virus inhibitors: Unlinked NS2B-NS3 protease assay (AID 1347151); further: nearly all actives have a fitted effect of over 80% in size
Conditions: recombinant ZIKV NS2B-NS3 protease, fluorogenic AMC substrate; series mostly up to 52.5 µM
Procedure, shortened: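 Noncovalent complex of NS2B hydrophilic domain and NS3 protease domain, 25 nM final, in 10 mM Tris-HCl pH 8.0, 0.01% Tween 20. AMC fluorescence change over 15 min at room temperature was fitted to a 4-parameter Hill equation.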
Potency means the concentration at half of the fitted maximal effect.

SMILES	Potency
Clc1ccc2nsnc2c1NC1=NCCN1	inactive
Cn1c(=O)c2[nH]cnc2n(C)c1=O	inactive
CCC1(c2ccccc2)C(=O)NCNC1=O	inactive
O=C1c2c(O)ccc(O)c2C(=O)c2c(NCCNCCO)ccc(NCCNCCO)c21	inactive
CC(C)Cc1ccc(C(C)C(=O)O)cc1 (centres undefined)	inactive
CN(Cc1cnc2nc(N)nc(N)c2n1)c1ccc(C(=O)N[C@@H](CCC(=O)O)C(=O)O)cc1	21.2 µM (active)
CN1CCN(CCCN2c3ccccc3Sc3ccc(Cl)cc32)CC1	inactive
COc1cc2c(c(OC)c1OC)-c1ccc(OC)c(=O)cc1[C@@H](NC(C)=O)CC2	inactive
CCOC(=O)Nc1ccc(NCc2ccc(F)cc2)nc1N	23.8 µM (active)
CC(CCc1ccc(O)cc1)NCCc1ccc(O)c(O)c1 (centres undefined)	inactive
NC(=O)NO	inactive
CC(=O)OCC(CCn1cnc2cnc(N)nc21)COC(C)=O	26.7 µM (active)
OCCN(CCO)c1nc(N2CCCCC2)c2nc(N(CCO)CCO)nc(N3CCCCC3)c2n1	26.7 µM (active)
CS(=O)(=O)Nc1ccc([N+](=O)[O-])cc1Oc1ccccc1	inactive
CC1COc2c(N3CCN(C)CC3)c(F)cc3c(=O)c(C(=O)O)cn1c23 (centres undefined)	15 µM (active)
O=C1Cc2cc(CCN3CCN(c4nsc5ccccc45)CC3)c(Cl)cc2N1	26.7 µM (active)
CN(C)CCCN1c2ccccc2CCc2ccc(Cl)cc21	inactive
Cc1cnc(C(=O)NCCc2ccc(S(=O)(=O)NC(=O)NC3CCCCC3)cc2)cn1	inactive
NC12CC3CC(CC(C3)C1)C2	inactive
CC[N+](CC)(CC)CCOc1cccc(OCC[N+](CC)(CC)CC)c1OCC[N+](CC)(CC)CC	inactive
O=C(Nc1ccc([N+](=O)[O-])cc1Cl)c1cc(Cl)ccc1O	inactive
COc1cc2nc(N3CCN(C(=O)c4ccco4)CC3)nc(N)c2cc1OC	26.7 µM (active)
COC(=O)Nc1nc2ccc(C(=O)c3cccs3)cc2[nH]1	inactive
CC(C)C(=O)Nc1ccc([N+](=O)[O-])c(C(F)(F)F)c1	inactive
O=C(c1ccc(OCCN2CCCCC2)cc1)c1c(-c2ccc(O)cc2)sc2cc(O)ccc12	inactive
CC[C@@]1(O)C(=O)OCc2c1cc1n(c2=O)Cc2cc3c(CN(C)C)c(O)ccc3nc2-1	inactive
CC(C)NCC(O)c1ccc(O)c(O)c1 (centres undefined)	inactive
Nc1ccn([C@H]2CC[C@@H](CO)O2)c(=O)n1	inactive
CC#C[C@]1(O)CC[C@H]2[C@@H]3CCC4=CC(=O)CCC4=C3[C@@H](c3ccc(N(C)C)cc3)C[C@@]21C	inactive
